Data reported in the supplement of paper PMC11417369.
± gives the standard deviation of the averaged measurements. Over roughly 25,000 sequences, “ln(normalized median fluorescence intensity)” has its median near 8.6; the highest 2% begin near 10. This excerpt belongs to a sample that is enriched for the highest values.

Each sequence was assayed on PfAP2-EXP AP2 domain (GST-tagged) (assay: gcPBM binding intensity (ln(normalized median fluorescence intensity)); higher = stronger DNA binding).
How it was run: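 The highest Masliner-normalised natural-log median intensity across replicate spots of either probe orientation is reported as binding intensity. GST-tagged P. falciparum DNA-binding domains expressed in E. coli were applied for 1 h to an Agilent 4 × 180k array of primer-extended double-stranded 36-bp intergenic genomic probes plus negative controls, and bound protein was detected with Alexa488 anti-GST antibody and scanned at 488 nm.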

Sequence	gcPBM binding intensity (ln)
ATTTCCTTGAATGTTGCATGCTGTATTTTAATTAAA [TGCATGCA_site280]	9.88 ± 0.43
TTGTAAGAAAAACACACACACACATATATATATATA [CACACA_site795]	10.1 ± 0.23
AGTGAAATTTTAGTCACACAGTTTTATCTTTAAGAA [CACACA_site5202]	8.12 ± 0.52
TATGAATGGTTAAGTACACACATATTAATATATGTA [CACACA_site3490]	8.49 ± 0.45
TTTTAAATAATTCGTAATTATAATTATGGAAAAAAG [CACACA_negctrl_site152]	8.43 ± 0.48
AAAAAAAAAAAATACACACACATATATATATATATA [CACACA_site2224]	10.2 ± 0.23
AATAAATACACATACACACACGACGCTAGTATATGT [CACACA_site6627]	8.29 ± 0.4
AAAAAGGTTATTGGTACACACATATGTATATATATA [CACACA_site552]	9.3 ± 0.057
CCTTAATATTTTTGAAGTACATATTTATTTTACAAG [XGTACX_site3049]	8.31 ± 0.33
GTATGTTTAATTTTAGTGCAATTATAAATATTTTAA [GTGCAC_site9531]	8.62 ± 0.18
ATAATAAAATAAATCACACATAATATAATGTAATAT [CACACA_site6144]	8.44 ± 0.3
TTTTTTTTTTTTTTTTGTACATATTTTAATTTGTTT [XGTACX_site6297]	8.05 ± 0.4
TATGAACACCCAAATACACACACTCAAAAAAAAAAA [CACACA_site5466]	8.4 ± 0.32
ATGTATGTGTATATATGTACATAATATATATCTTTT [XGTACX_site8666]	8.65 ± 0.32
CCTAAATAAATGGACACACACATATATATATATATA [CACACA_site1439]	10.2 ± 0.32
GCTTCTTAGTATACTTTATAAAATATATATTAAATA [XGTACX_negctrl_site57]	8.75 ± 0.47
ATATTCATATATTTACGTACATACATTTATATATTT [XGTACX_site7644]	8.85 ± 0.37
TATTGCCCTTGACACACACACATATAAATAAATATA [CACACA_site7220]	8.63 ± 0.37
AAAAAAAAAAAAAATACACACATATAAATATAAATA [CACACA_site6189]	8.3 ± 0.49
CATATATAAATATATACACACATACATACATACATA [CACACA_site5988]	8.73 ± 0.3

Sequence	gcPBM binding intensity (ln)
ATAATATATGAAAGTGGTACACAAAGGAAAATAAAA [XGTACX_site333]	9.14 ± 0.57
TTCTTCTGTTTTATTACACACCATTTTGTGTATACA [CACACA_site7059]	8.96 ± 0.35
TGACCGTTTTAAGAGTGTACAAAAAAAAAAAAAAAA [XGTACX_site4141]	8.21 ± 0.43
TACAGATAAAAGTACACACACACACCGATATATATA [CACACA_site4675]	8.86 ± 0.38
TACTTATTGTGATACTTATATTATTTTATGATTAAA [XGTACX_negctrl_site353]	8.36 ± 0.39
AAAAAAATAATATAAATAATGAAAAGATATAAATAA [GTGCAC_negctrl_site432]	8.54 ± 0.35
TTTTTTTTTTTTTTTTTTTTCATTCAATTATATTTA [CACACA_negctrl_site712]	8.04 ± 0.33
CATATAAAAAGACACACACACACATATATATATATA [CACACA_site940]	10.3 ± 0.18
AAAAAAAAAATTAAATGTACATATATAATATATATA [XGTACX_site7245]	8.62 ± 0.014
AAATATTAAATGGAAAACAAATATATATATCTTAAT [XGTACX_negctrl_site383]	8.56 ± 0.38
ATATCACATATATATATATATATATATATATATATA [XGTACX_negctrl_site463]	9.95 ± 0.61
CATAAACTTTTTAACACACACTTATATATATATATA [CACACA_site4747]	10.3 ± 0.23
TTTTGTTTGTTCGTGACTACATTATGTTGTAAATAC [CACACA_negctrl_site604]	8.78 ± 0.38
TTACAACAGAATGGTATTTTTTTATTTTAAAGAAAA [TGCATGCA_negctrl_site230]	8.04 ± 0.38
CATAAAATATAAAACACACACACATATATATATATA [CACACA_site223]	10.2 ± 0.44
AATGAAAGGATGCTGTGTACATATATATATATATAT [XGTACX_site7901]	10.2 ± 0.49
TTTTATATATTATATACACACATATATATATATATA [CACACA_site2999]	10.2 ± 0.32
TATTTAAAACTATACACATGCATTATATAAAGATAT [TGCATGCA_site702]	8.79 ± 0.4
ATAAATATAAATATATGTACATATATATATATATAT [XGTACX_site7433]	10.2 ± 0.15
TAAACATAATAATATACACACATATATTGATATATA [CACACA_site2144]	8.18 ± 0.43

Sequence	gcPBM binding intensity (ln)
GATAAAATGGATGGATGTACATTATTTCCATATAAT [XGTACX_site7781]	8.55 ± 0.5
TAAGAAAATATTTATGTATGCATGTCCTAATATTTC [TGCATGCA_site295]	8.44 ± 0.3
TACAGACATACATACACACATACATATATATATATA [CACACA_site1940]	10.1 ± 0.11
TATGTATCAAATAAATGTACATATATATATATATAT [XGTACX_site2189]	10.1 ± 0.49
TTTTTTTTTAGAAAAACATGCATGTCCTAAAAATAA [TGCATGCA_site684]	8.89 ± 0.27
ATAGGTAATAATAATACACACGGTGAAATATAGATG [CACACA_site9336]	8.88 ± 0.47
ATATATATATATAATACACACTAAAGTAACATAATA [CACACA_site5580]	9.74 ± 0.11
AATGTAAAATATATGTGTACATATGTTTATATATAT [XGTACX_site2216]	8.71 ± 0.23
TGCATATACTCAAGCACACATATATATATATATATA [CACACA_site4733]	10.2 ± 0.33
TTATAAGATTTATGTACACACATATACTCACCTCTA [CACACA_site729]	8.51 ± 0.25
TTAAATGTTATATATTGTACATATAATATATGTATT [XGTACX_site1492]	8.27 ± 0.19
TTAACAAAATATAGCACACATAAATATATATTTATG [CACACA_site351]	8.66 ± 0.33
AATACATTTATGAGCTGTACACATTTATTTGAGCTA [XGTACX_site7695]	8.51 ± 0.27
AATAAATAAATAAGTACACACATATAAATATAAATA [CACACA_site6271]	8.69 ± 0.27
TCAAAAATGAGTTACACACACACATATATATATATA [CACACA_site2229]	10.2 ± 0.47
TACGTGAAATTATATACACACATAAATATGTCTGTA [CACACA_site3122]	8.16 ± 0.36
ATACATACATACATACGTACATATGTATATATATAT [XGTACX_site8498]	9.7 ± 0.19
TATAAAAATAATATTACACACATGTAAAATGCCCGT [CACACA_site7522]	8.49 ± 0.31
AACAAATACAGACACACACACACACTAATAAAAAAA [CACACA_site8067]	8.66 ± 0.52
TGTTTTTAAATTTAAATCAAAAAATAAAATAAAATA [GTGCAC_negctrl_site355]	8.34 ± 0.48
